Results reported in PubChem BioAssay AID1259343 (VanderVen Lab, College of Veterinary Medicine, Cornell …, 2017).
The whole screen tested about 6,200 compounds, of which about 2,900 (47%) were called active. The set was probably picked from earlier hits. The list shows a part of the results. Unmarked numbers belong to inactive results. Rule as the data show it: active = inhibition above about 50%; inactive = the rest.

Experiment: Mycobacterium tuberculosis growth inhibition, primary screen (AID 1259343)
Details: inhibition: at 10 µM, active compounds read high; outcome: 10 uM

Compound | inhibition
COc1c(O)cc(O)cc1O | 19.6%
Fc1ccc(CC2CCN(Cc3nc(CC4CC4)no3)CC2)cc1 | 83.5% (active)
Clc1ccc(CCCc2nc3ccc(Cl)cc3[nH]2)c(Cl)c1 | 99.6% (active)
Cc1ccc(C(=O)N2CCCC(CCc3ccc(F)c(F)c3)C2)cc1O (stereo unspecified) | 7.31%
Oc1ccc(C=NNc2ncnc3scc(-c4ccccc4)c23)c(O)c1 | 12.7%
CC(NC(=O)c1cccnc1N1CCCCC1)c1ccc(C#N)cc1 (stereo unspecified) | 4.4%
COc1ccccc1-c1nnc(SCC(=O)c2ccc3c(c2)OCO3)o1 | -33.1%
Clc1ccc(C2=Nn3c(nnc3C3CCCCC3)SC2)c(Cl)c1 | -20.9%
CCCCC(CC)CNS(=O)(=O)c1cccc(F)c1 (stereo unspecified) | 45.9%
CC(c1nnc(-c2ccccc2)o1)N(C)CC12CC3CC(CC(C3)C1)C2 (stereo unspecified) | -23%
O=C(CCN1CCCCC1c1cccnc1)Nc1nc2ccccc2s1 (stereo unspecified) | 35.6%
O=C(C=Cc1ccc([N+](=O)[O-])cc1)c1ccc(F)cc1 | 25.8%
Cc1ccc(Cl)cc1NC(=O)CN1CCc2ccccc2C1 | 91.4% (active)
O=C(NCCc1ccc(F)cc1)C1Cc2ccccc2O1 (stereo unspecified) | 70.3% (active)
Cc1nc2cc(OCc3cc(C(=O)N4CCN(C)C(c5ccccc5)C4)no3)ccc2s1 (stereo unspecified) | 10.6%
c1ccc(CCNc2nc(-c3ccco3)nc3ccccc23)cc1 | 8.49%
O=C(c1csc(-c2cccnc2)n1)N1CCOC(c2ccc(Cl)cc2)C1 (stereo unspecified) | 61% (active)
N#Cc1ccc(CON=Cc2ccc(OC(F)F)cc2)cc1 | -4.56%
O=C(C1CCC1)N1CCC(Cc2ccc(C(F)(F)F)cc2)CC1 | 83.6% (active)
O=C(C(Br)=CNc1ccc(Cl)c(Cl)c1)C(F)(F)F | 87% (active)
COc1ccc(-c2ccc(C(=O)N3CCCC(c4ccccc4)CC3)cn2)cc1 (stereo unspecified) | 36.2%
Cc1cc(NC(=O)CON=C2CCN(C(=O)C3CC3)CC2)ccc1Br | 92.3% (active)
Cn1nc(CC(=O)NC2CCC3CCCCC3C2)c2ccccc2c1=O (stereo unspecified) | 14.5%
Cc1ccc(-c2nnc(SCC(=O)NC3CC3)o2)cc1 | -24.4%
O=C(c1ccc(Cl)cc1Cl)N1CCCC(OCc2ccccc2Cl)C1 (stereo unspecified) | 20.5%
FC(F)(F)c1ccnn1-c1nc(-c2ccc(Br)cc2)cs1 | 16.4%

Compound | inhibition
CCOC(=O)C1CCCN(c2oc(-c3ccc(Cl)cc3)nc2C#N)C1 (stereo unspecified) | 12.5%
C(=C\c1ccccc1)/CNc1ccc2c(c1)OCCO2 | -42.5%
CC(C)(C)C(=O)Nc1nnc(-c2ccc3c(c2)CCCC3)o1 | 92.3% (active)
O=C1NC(=S)SC1=Cc1c(F)cccc1F | 74.2% (active)
Cc1ccc(C(C)C)cc1S(=O)(=O)NCc1ccco1 | -19.8%
Cc1cc(Cl)ccc1OCC(O)CN1CCN(c2ccccc2)CC1 (stereo unspecified) | 51.6% (active)
CCOC(=O)CSc1nnc(Nc2ccc(C)cc2)s1 | -19.5%
CCCCC(CC)CN=C(N)NC(N)=NCCCCCCN=C(N)NC(N)=NCC(CC)CCCC (stereo unspecified) | 94.5% (active)
O=C(O)c1cc2cc(Cl)ccc2[nH]1 | 56.1% (active)
CCOC(=O)NN=C(C)c1ccc(Cl)s1 | 19.5%
O=C(NN=Cc1ccccc1O)c1cc(C23CC4CC(CC(C4)C2)C3)[nH]n1 | 28.4%
N#CCSc1nnc(-c2ccc3c(c2)OCO3)o1 | 97.5% (active)
COc1ccc(C(=O)N2CCCC(C(=O)c3ccc(-c4ccccc4)c(F)c3)C2)o1 (stereo unspecified) | inactive
Fc1ccccc1Cc1noc(CN2CCCN(Cc3ccccc3F)CC2)n1 | 34%
O=S(=O)(c1ccc(F)cc1)N1CCN(c2ccnc3cc(Cl)ccc23)CC1 | 3.02%
FC(F)Oc1ccc(NC(=S)Nc2cccnc2)cc1Cl | 92.8% (active)
O=C(NCc1ccc(Cl)s1)c1cc(COc2cccc(C(F)(F)F)c2)on1 | 82.4% (active)
COc1ccc(C(=O)C=Cc2ccc(Br)cc2F)c(OC)c1 | -5.68%
CNc1snc(C)c1C(=O)NCc1ccc2c(c1)CCC2 | 39.8%
O=S(=O)(c1ccc(F)c(F)c1)N1CCN(c2ccc(O)cc2)CC1 | 56.7% (active)
CC(C)Cn1c(CN(C)Cc2ncc[nH]2)nc2ccccc21 | 29.8%
O=C(NCc1ccc(S(=O)(=O)N2CCCCC2)cc1)NCc1cccc(C(F)(F)F)c1 | 91.4% (active)
O=C(CCc1nnc(CCCCc2ccccc2)o1)NCC[C@@H]1C[C@@H]2C=C[C@H]1C2 | 78.5% (active)
CCOc1cccc(OCCCOc2ccc([N+](=O)[O-])cc2)c1 | 86% (active)
CC1(C)C(=O)C=C[C@@]2(C)C1C[C@@H](O)[C@]1(C)C2CC[C@@]2(C)[C@H](c3ccoc3)OC(=O)[C@H]3O[C@]321 (stereo partly specified) | 67% (active)
Cc1cc(-c2csc(NC3CCCC3)n2)c(C)n1CC1CCCO1 (stereo unspecified) | 23.4%

Compound | inhibition
Cc1ccc(CC2CC(=O)N(C3CCCCC3)C2=O)cc1 (stereo unspecified) | 36.3%
O=C(CSc1ncc(-c2ccc([N+](=O)[O-])cc2)[nH]1)NC(C(=O)O)(c1ccccc1)c1ccccc1 | -11.4%
CC(C)Cc1nc(CN(C)Cc2ccc3c(c2)CCO3)no1 | 21.8%
Cc1noc(-c2ccc(C(=O)NCCC(C)C)cc2)n1 | -1.14%
CN(Cc1ccccc1C#N)c1ccc2ccccc2c1 | 30.3%
Cc1c(CN(C)Cc2nc(Cc3cccc(C(F)(F)F)c3)no2)[nH]c2ccccc12 | 66.5% (active)
COc1cccc(Cn2c(=O)c(C(=O)N3CCCC3)nn(-c3cc(C)cc(C)c3)c2=O)c1 | 3.71%
Cc1cccc2nc(COc3ccc4ccccc4c3Br)cn12 | 41.5%
O=C(Cc1cc(-c2cc3ccccc3o2)on1)NCc1ccco1 | 91.1% (active)
COC(=O)c1cccc(S(=O)(=O)N(C)Cc2ccc(C)cc2C)c1 | 82.9% (active)
COc1cccc(C=C2N=C(c3ccccc3OC(F)F)OC2=O)c1 | 86.9% (active)
Cc1nn2c(NCCN3CCOCC3)cc(-c3ccccc3)nc2c1-c1ccccc1 | 48.5%
Cn1c(=S)[nH]c2scc(-c3cccs3)c2c1=O | -21.9%
COCC1(NC(=O)Nc2nc(-c3ccccc3)ns2)CCCC1 | 5.18%
c1csc(-c2nc(CSc3ncnc4sccc34)co2)c1 | 24.4%
Cc1ccc(C=NNC(=O)NC2CCCCC2)o1 | -14.7%
COc1c(Cl)cc(NC(=O)C2CC(=O)N(C)C2)cc1Cl (stereo unspecified) | 43.6%
COc1ccc(NC(=O)c2ccc(-c3ccc(C(C)=O)cc3)o2)cn1 | -28.8%
Cc1cnc(C(=O)NCCc2ccccc2C)cn1 | 94.4% (active)
CCC(CO)NC(=S)N=P(c1ccccc1)(N(CC)CC)N(CC)CC (stereo unspecified) | 81.6% (active)
Fc1ccc(Nc2nc3cc(Cl)ccc3o2)cc1Cl | -2.2%
COc1ccccc1-c1c(C)[nH]n2c(=O)cc(-c3ccc([N+](=O)[O-])cc3)nc12 | 77.8% (active)
C=CCN(CC=C)C(=S)NC(=O)c1ccc(C)cc1 | 98.4% (active)
CC1=CC(=NNc2ccc(S(N)(=O)=O)cc2[N+](=O)[O-])CC(C)(C)C1 | -10.6%
NCC[C@H](O)C(=O)N[C@@H]1C[C@H](N)[C@@H](O[C@H]2O[C@H](CN)[C@@H](O)[C@H](O)[C@H]2O)[C@H](O)[C@H]1O[C@H]1O[C@H](CO)[C@@H](O)[C@H](N)[C@H]1O | 98.7% (active)
CCOc1cccc(OCc2nc(-c3ccco3)oc2C)c1 | 75.2% (active)

Compound | inhibition
CC(C)=CCCC(C)CCNCCc1ccco1 (stereo unspecified) | -15%
O=S(=O)(Nc1c(F)cccc1Br)c1cc(Cl)cc(Cl)c1 | 87.1% (active)
Cc1cc2cc(CNC(=S)Nc3ccccc3)ccc2n1C | 49.3%
O=C(NS(=O)(=O)CCc1ccccc1)c1cccs1 | 57% (active)
O=C(NNC(=O)c1ccc(COc2ccccc2)o1)c1ccco1 | 59.7% (active)
CCC(Sc1ncnc2c1nnn2-c1ccc(F)cc1)C(=O)OC (stereo unspecified) | 42.6%
CCCc1cc(=O)[nH]c(-n2nc(C)cc2NC(=O)c2cccc(Cl)c2)n1 | 101% (active)
CCOCCC1(C(=O)Nc2ccc(CC)cc2)CCC1 | 75.8% (active)
COC(=O)C1C(c2ccccc2)C2(c3ccccc3)C(C)(C)C12C(=O)OC (stereo unspecified) | 10.3%
O=S(=O)(Nc1ccc(OC(F)F)c(Cl)c1)c1ccc(Cl)s1 | 79.2% (active)
O=c1[nH]c2c(Cl)c(Cl)c(Cl)cc2o1 | 31.7%
CCCCc1ccc(-c2csc(NC(=O)OC)c2C(N)=O)cc1 | 2.76%
O=C(Cc1cc(-c2ccc(F)cc2)on1)N1CCCc2ccccc21 | 56.2% (active)
CNC(=O)c1ccc(N2CC=C(c3ccc(O)cc3)CC2)nn1 | 91.4% (active)
O=C(c1cc(COc2ccc3c(c2)CCCC3)on1)N1CCCCO1 | 92.2% (active)
CCOC(=O)COc1ccc2c(=O)c(-c3ccccc3)c(C)oc2c1 | 41.9%
O=C(NS(=O)(=O)Cc1ccccc1)c1sccc1C1CC1 | 10.6%
COc1ccc(NC(C)c2nc(-c3ccco3)no2)cc1 (stereo unspecified) | 94.9% (active)
CN(Cc1ccc2nsnc2c1)Cc1nc(Cc2ccccc2Cl)no1 | 31.6%
CN(CCNC(=O)C1(C)CC1(Cl)Cl)C1CC1 (stereo unspecified) | -9.78%
Nc1nc2c3ccccc3nc(-c3ccccc3)n2n1 | 83.3% (active)
CCCCCN(C)C(=O)c1cc(-c2ccc3ccccc3c2)on1 | 94% (active)
OC(CN1CCc2ccccc2C1)Cn1c2c(c3ccccc31)CCCC2 (stereo unspecified) | 66.7% (active)
